Eleven compounds from ChEMBL document CHEMBL3988442, “University of Dundee, Small-Polar-MMV Screening Library” (2021) can be followed below.

For some of these results: Measured potencies and affinities stand elsewhere.

What all share (parameters): scale not given: direction of the effect not stated beside the values
Test [1] has as its target Protein translocase subunit SecA (Escherichia coli (strain K12)) (UniProt P10408). As to the kind of experiment: Assay to Identify E. coli SecA ATPase Inhibitors. In kind it is functional. The note with it: 30 µM.
The target in test [2] is T1, Ubiquitin-activating enzyme e1, putative (Leishmania donovani (strain BPK282A1)) (UniProt E9BSI1).
T1 sequence (whole entry): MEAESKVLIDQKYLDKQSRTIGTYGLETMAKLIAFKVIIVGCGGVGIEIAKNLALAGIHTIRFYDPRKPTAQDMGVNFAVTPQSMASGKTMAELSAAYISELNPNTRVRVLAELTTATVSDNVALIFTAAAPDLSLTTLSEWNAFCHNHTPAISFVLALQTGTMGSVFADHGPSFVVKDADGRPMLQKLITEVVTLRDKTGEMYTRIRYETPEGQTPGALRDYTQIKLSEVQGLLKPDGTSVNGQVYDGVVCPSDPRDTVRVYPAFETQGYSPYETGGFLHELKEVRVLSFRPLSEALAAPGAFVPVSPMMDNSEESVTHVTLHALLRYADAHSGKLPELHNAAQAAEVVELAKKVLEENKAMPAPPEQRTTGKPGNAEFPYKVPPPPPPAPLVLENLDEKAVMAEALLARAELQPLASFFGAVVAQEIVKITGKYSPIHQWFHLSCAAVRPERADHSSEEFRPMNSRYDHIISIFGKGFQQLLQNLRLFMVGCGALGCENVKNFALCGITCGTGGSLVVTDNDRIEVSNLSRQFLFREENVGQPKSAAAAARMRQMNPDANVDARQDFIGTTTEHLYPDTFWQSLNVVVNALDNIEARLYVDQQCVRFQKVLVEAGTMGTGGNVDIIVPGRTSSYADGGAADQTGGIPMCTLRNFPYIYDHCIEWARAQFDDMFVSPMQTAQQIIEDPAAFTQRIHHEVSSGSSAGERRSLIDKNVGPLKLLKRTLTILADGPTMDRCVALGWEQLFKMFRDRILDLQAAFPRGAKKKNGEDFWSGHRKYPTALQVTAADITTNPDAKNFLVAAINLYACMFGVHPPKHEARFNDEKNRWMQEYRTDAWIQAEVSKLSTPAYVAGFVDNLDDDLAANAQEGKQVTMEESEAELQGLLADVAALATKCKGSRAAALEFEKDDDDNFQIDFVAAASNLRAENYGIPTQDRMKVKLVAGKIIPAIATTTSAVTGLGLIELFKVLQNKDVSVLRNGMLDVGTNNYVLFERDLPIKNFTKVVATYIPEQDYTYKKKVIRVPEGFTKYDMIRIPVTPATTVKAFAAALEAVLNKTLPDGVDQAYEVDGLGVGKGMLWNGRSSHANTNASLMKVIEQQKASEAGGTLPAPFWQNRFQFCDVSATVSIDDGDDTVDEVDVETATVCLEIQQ
Briefly: Leishmania donovani Ubiquitin Activating Enzyme (LdE1). The note with it: 30 µM. In kind it is functional.

Test [3] addresses AMP-activated protein kinase, AMPK (Homo sapiens) (UniProt P54646+O43741+P54619+Q9UGJ0+Q9Y478+Q13131+Q9UGI9). As to the kind of experiment: AMP-dependent Kinase enzyme assay. An in vitro enzyme assay that detects ADP turnover that is directly proportional to AMPK activity. This uses naive AMPK that is activated during the assay with MK-8722. The format is functional. The note with it: 30 µM.

For test [4], the target named is Sialic acid-binding Ig-like lectin 9 (Homo sapiens) (UniProt Q9Y336). Briefly: Hs-Siglec9 ALPHAscreen SOP 20170721. The settings on record: 10 µM.
The next test deals with Trypanosoma cruzi. As to the kind of experiment: Trypanosoma cruzi phosphomannomutase and mannose-1-phosphate guanylyltransferase assay. The format is functional. The note with it: 10 µM.
The target in test [5] is T2, Arginase-2, mitochondrial (Homo sapiens) (UniProt P78540).
T2 sequence (whole entry): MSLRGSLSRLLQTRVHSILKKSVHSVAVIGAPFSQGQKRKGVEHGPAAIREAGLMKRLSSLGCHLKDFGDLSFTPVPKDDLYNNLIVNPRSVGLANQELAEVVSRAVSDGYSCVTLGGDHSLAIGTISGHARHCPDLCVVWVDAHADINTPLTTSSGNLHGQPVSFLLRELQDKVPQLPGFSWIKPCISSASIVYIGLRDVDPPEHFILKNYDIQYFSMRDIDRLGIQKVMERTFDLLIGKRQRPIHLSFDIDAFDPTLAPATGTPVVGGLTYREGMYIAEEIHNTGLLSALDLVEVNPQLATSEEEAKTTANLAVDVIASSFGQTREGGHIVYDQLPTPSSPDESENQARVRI
As to the kind of experiment: in vitro enzyme assay to detect the production of urea directly proportional to the activity of Arginase II. Further: in the data most compounds retested in dose-response had high values. The format is functional. The note with it: 33.3 µM.

The target in test [6] is T3, Proteasome subunit beta (Trypanosoma cruzi) (UniProt O96673).
T3 sequence (whole entry): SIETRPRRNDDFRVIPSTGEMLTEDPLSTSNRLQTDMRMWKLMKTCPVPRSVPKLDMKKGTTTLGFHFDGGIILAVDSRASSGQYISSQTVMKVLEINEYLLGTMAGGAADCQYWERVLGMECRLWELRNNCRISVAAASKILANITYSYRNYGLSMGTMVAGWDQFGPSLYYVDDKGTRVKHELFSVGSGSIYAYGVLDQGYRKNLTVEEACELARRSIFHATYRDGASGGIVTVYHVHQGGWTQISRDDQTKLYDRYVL
As to the kind of experiment: Trypanosoma cruzi proteasome chymotrypsin-like activity (TcProtChymo) assay. Further: in the data most compounds retested in dose-response had high values. The format is functional. The settings on record: 9.37 µM.

Another test is filed under the species Homo sapiens. As to the kind of experiment: To identify inhibition of the IFN signalling (Jak-Stat) pathway via expression of an eGFP reporter gene under the control of an IFN-stimulated response element (ISRE) containing MxA promoter. The format is functional. The settings on record: 30 µM.
Test [7] deals with T4, Tyrosyl-tRNA synthetase, putative (Trypanosoma cruzi (strain CL Brener)) (UniProt Q4DSP6).
T4 sequence (whole entry): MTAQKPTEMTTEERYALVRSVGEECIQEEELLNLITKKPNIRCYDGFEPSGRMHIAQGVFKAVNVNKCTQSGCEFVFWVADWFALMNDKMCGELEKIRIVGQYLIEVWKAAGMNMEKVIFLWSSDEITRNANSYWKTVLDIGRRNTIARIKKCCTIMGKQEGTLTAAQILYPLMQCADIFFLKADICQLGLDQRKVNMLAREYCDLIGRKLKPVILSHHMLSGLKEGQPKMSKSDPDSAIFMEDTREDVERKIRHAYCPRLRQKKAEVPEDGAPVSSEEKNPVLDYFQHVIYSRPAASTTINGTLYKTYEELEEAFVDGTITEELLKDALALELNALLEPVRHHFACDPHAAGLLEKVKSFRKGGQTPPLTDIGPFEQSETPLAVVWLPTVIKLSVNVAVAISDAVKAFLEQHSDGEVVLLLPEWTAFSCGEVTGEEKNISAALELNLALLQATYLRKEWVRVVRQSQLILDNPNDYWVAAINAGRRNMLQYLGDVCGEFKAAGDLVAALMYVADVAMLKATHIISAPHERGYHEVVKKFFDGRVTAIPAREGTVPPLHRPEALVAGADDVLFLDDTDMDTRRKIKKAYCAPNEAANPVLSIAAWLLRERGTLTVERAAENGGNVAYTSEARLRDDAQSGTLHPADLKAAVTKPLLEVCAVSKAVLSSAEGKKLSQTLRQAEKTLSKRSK
As to the kind of experiment: Trypanosoma cruzi tyrosyl tRNA synthetase (TcYRS) _High Tyrosine SOP. Further: in the data most compounds retested in dose-response had high values. The format is functional. The note with it: 30 µM.

Test [8] concerns the target T4, Tyrosyl-tRNA synthetase, putative (Trypanosoma cruzi (strain CL Brener)). As to the kind of experiment: Trypanosoma cruzi tyrosyl tRNA synthetase (TcYRS) SOP. In kind it is functional. The note with it: 30 µM.
In test [9] the target is Chromo domain-containing protein 1 (Saccharomyces cerevisiae (strain ATCC 204508 / S288c) (Baker's yeast)) (UniProt P32657). As to the kind of experiment: ScCHD-1 Enzyme Inhibition Assay. Further: in the data most compounds retested in dose-response had high values. In kind it is functional. The note with it: 30 µM.
Sequence of Chromo domain-containing protein 1 (Saccharomyces cerevisiae (strain ATCC 204508 / S288c) (Baker's yeast)) (P32657 whole entry, the tested form may be a part): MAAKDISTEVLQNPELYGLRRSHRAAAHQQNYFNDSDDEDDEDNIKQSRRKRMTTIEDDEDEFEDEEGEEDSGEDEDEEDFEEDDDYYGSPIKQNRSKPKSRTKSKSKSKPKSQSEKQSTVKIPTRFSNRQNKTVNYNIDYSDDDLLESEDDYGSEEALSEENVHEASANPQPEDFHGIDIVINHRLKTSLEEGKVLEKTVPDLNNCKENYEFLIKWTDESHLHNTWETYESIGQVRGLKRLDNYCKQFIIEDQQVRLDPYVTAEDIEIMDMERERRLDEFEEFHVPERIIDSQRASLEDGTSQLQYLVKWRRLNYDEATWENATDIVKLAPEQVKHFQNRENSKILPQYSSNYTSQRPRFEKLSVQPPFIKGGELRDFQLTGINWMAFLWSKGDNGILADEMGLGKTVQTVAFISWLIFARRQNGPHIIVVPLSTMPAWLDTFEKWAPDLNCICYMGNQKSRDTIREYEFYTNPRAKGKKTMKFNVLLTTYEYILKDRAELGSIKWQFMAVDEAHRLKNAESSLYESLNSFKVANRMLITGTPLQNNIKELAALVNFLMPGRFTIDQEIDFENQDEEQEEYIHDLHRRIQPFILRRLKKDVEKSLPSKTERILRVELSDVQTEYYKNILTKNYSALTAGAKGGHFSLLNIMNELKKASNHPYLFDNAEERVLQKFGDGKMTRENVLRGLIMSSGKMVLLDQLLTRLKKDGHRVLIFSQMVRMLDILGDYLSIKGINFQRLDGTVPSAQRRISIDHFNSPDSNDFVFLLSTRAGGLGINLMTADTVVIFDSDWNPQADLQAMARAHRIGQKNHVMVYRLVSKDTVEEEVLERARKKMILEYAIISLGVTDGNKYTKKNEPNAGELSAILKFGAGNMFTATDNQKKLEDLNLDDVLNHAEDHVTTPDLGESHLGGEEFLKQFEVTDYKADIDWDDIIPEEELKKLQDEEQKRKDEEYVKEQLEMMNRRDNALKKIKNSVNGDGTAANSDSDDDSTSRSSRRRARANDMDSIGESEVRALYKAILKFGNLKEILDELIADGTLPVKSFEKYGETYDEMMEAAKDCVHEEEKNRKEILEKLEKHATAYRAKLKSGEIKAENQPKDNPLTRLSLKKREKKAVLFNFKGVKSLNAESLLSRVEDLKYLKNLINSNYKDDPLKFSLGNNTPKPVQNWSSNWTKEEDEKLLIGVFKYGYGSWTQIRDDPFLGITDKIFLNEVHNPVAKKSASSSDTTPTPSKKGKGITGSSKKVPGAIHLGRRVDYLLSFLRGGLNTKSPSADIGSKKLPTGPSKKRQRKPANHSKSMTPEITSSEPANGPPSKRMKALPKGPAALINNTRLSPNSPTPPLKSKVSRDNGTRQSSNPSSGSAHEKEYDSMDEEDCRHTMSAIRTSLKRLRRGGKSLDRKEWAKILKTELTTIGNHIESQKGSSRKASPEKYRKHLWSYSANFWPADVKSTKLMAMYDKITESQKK

Sequence of Sialic acid-binding Ig-like lectin 9 (Homo sapiens) (Q9Y336 whole entry): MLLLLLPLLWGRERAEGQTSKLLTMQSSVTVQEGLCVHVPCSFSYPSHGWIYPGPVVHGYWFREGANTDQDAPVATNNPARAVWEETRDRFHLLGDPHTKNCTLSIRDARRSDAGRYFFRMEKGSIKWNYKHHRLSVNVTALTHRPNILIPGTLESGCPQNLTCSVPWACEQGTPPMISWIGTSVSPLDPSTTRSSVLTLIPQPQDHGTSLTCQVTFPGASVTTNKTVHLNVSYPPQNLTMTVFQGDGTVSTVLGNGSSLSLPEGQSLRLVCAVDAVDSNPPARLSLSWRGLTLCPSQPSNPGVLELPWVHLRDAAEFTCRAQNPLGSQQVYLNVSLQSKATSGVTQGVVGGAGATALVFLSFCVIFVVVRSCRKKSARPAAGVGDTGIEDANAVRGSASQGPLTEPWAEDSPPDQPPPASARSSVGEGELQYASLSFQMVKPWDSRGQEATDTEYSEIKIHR
Sequence of Protein translocase subunit SecA (Escherichia coli (strain K12)) (P10408 whole entry): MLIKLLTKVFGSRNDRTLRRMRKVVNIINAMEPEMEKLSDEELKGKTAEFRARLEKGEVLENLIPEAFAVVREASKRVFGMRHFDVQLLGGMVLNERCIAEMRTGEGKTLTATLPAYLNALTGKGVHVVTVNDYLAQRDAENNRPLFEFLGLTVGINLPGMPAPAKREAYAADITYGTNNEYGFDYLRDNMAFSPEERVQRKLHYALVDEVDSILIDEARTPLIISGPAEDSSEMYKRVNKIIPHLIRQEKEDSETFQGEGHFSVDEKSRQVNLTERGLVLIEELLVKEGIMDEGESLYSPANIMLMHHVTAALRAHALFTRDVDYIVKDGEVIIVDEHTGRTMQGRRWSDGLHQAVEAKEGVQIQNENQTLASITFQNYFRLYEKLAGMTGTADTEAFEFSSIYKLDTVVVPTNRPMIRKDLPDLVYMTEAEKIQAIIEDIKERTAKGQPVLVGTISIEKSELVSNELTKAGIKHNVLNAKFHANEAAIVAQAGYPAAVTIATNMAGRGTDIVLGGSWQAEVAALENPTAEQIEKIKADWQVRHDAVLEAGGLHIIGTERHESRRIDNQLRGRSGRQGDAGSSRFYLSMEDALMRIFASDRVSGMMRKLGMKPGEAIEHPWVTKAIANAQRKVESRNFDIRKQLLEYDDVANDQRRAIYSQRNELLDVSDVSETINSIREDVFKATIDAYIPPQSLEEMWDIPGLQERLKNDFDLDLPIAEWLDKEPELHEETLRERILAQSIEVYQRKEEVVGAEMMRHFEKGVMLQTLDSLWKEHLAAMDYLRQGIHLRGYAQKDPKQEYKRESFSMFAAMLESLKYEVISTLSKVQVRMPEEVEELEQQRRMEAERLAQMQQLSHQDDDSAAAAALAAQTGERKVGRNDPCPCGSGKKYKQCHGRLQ

With `CCNC(=O)N1CCN(Cc2nc3ccccc3[nH]2)[C@@H]2CS(=O)(=O)C[C@@H]21`, the Percent Effect is -3.35% in test [1]; 5.41% in test [2]; -2.19% in test [3]; -3.56% in test [4]; -4.2% in the test on Trypanosoma cruzi; 2.23% in [5]. In addition, the Percent Effect in test [6] was 15.2%; in the test filed under Homo sapiens it was 1.54%; in [7], 4.3%; in test [8] it was 11.1%; in test [9] it was -3.76%.

Take `Cc1cnccc1CN1CC[C@@](C)(O)[C@H](Oc2ccccc2)C1`: the Percent Effect in test [1] was -3.92%; in test [2], 9.46%; in [3] it was 0.664%; in [4], -0.228%; in the test on Trypanosoma cruzi, 7.51%; in [5], -4.41%. In addition, the Percent Effect in test [6] is 12.9%; in the test filed under Homo sapiens, -16.3%; in test [7], 3.23%; in test [8], 9.09%; in test [9], -13.2%.

As to `Cc1nc(CN2CCN(C(=O)COCc3ccccc3)CC2)no1`, the Percent Effect in test [1] is -3.03%; in test [2], 5.41%; in test [3], -6.7%; in [4] it was 10.7%; in the test on Trypanosoma cruzi it was 5.96%; in test [5], 0.744%. For the same compound, the Percent Effect in test [6] was 9.19%; in the test filed under Homo sapiens, -1.99%; in test [7], -2.15%; in [8] it was 3.7%; in [9], -7.9%.

For `O=C(NCc1cn2c(n1)CN(CC1CCOCC1)CC2)C1CCC1`, the Percent Effect in test [1] was -8.08%; in [2] it was -2.7%; in test [3] it was 4.27%; in [4] it was 1.46%; with Trypanosoma cruzi, -2.73%; in [5] it was -1.25%. For the same compound, the Percent Effect in test [6] is 12.9%; in the test filed under Homo sapiens, 5.25%; in [7], 2.97%; in test [8], 1.22%; in test [9], -0.655%.

Take `Cc1nc(-c2ccsc2)ccc1C(=O)NCCN1CCOCC1`: the Percent Effect was -6.91% in test [1]; 10.5% in test [2]; -3.72% in test [3]; 7.24% in [4]; 4.32% in the test on Trypanosoma cruzi; -0.383% in test [5]. Besides, the Percent Effect in test [6] is 8.02%; in the test filed under Homo sapiens, 1.25%; in [7], 6.37%; in [8] it was 19.5%; in test [9] it was -8.61%.

`CCOc1ccc(Cl)c(C(=O)N2CCN(C(=O)c3ccoc3C)CC2)n1`: the Percent Effect in [1] is -5.76%; in [2], 20.8%; in [3], -1.75%; in test [4], 5.96%; with Trypanosoma cruzi, -4.49%; in test [5], -1.42%. Besides, the Percent Effect in test [6] was 15.4%; in the test filed under Homo sapiens it was 12.9%; in test [7], 7.77%; in test [8], 12.2%; in test [9], -6.62%.

For `Cc1cccc(NC2CCN(C(=O)Nc3cc(C)on3)CC2)n1`, the Percent Effect in test [1] is -3.9%; in test [2], 12.7%; in test [3], -3.67%; in test [4] it was 8.79%; in the test with Trypanosoma cruzi, 5.57%; in [5] it was 0.76%. Also, the Percent Effect in [6] is 1.39%; in the test listed under Homo sapiens, -22.6%; in test [7], 4.43%; in test [8] it was 16.5%; in [9], -8.82%.

For the compound `COCCN(C)CCN1CC2(CCN(C3CCCOC3)CC2)OC1=O` (stereo unspecified), the Percent Effect in [1] is -2.07%; in test [2], 20.8%; in [3], -4.24%; in test [4], 3.41%; in the test on Trypanosoma cruzi it was 0.295%; in test [5] it was -11%. Moreover, the Percent Effect in [6] was 16.5%; in the test filed under Homo sapiens it was 11.4%; in test [7] it was 3.23%; in [8], 18.5%; in test [9] it was -6.77%.

Regarding `CCOCC1CN(C(=O)N(C)C)Cc2nn(C)cc21` (stereo unspecified), the Percent Effect is -3.04% in test [1]; 8% in test [2]; -0.352% in [3]; 2.29% in [4]; -0.579% with Trypanosoma cruzi; -40.3% in test [5]. Besides, the Percent Effect is 8.03% in test [6]; -8.7% in the test listed under Homo sapiens; 1.04% in test [7]; 10% in [8]; -7.3% in test [9].

In the case of `CN(Cc1ccccn1)C1COC2(CCN(Cc3nccs3)CC2)C1` (stereo unspecified), the Percent Effect is -4.64% in [1]; 21.3% in test [2]; -8.85% in [3]; -0.12% in test [4]; 1.35% with Trypanosoma cruzi; -57.5% in test [5]. The Percent Effect in test [6] was 12.8%; in the test listed under Homo sapiens, 5.05%; in [7], 5.21%; in test [8], 20%; in test [9], -11.7%.

`O=C(c1cc(F)ccc1F)C1CCN(C(=O)c2ccc(=O)[nH]n2)CC1`: the Percent Effect in test [1] is -2.7%; in test [2] it was 13%; in test [3], 0.316%; in test [4], 0.809%; with Trypanosoma cruzi it was -3.43%; in test [5], 2.32%. The Percent Effect in test [6] is 7.52%; in the test listed under Homo sapiens it was 15.8%; in test [7] it was 3.81%; in test [8], 18.8%; in test [9] it was -6.34%.
